RecA intein inh – inhibitors of M. tuberculosis RecA intein splicing | cell-free RecA intein splicing, fluorescence | P9WHJ3 | inhibition, % (concentration not given with the values) | 0.75% of 290,000 active | AID 2221; in the data active = inhibition above about 30%;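 also: 0% = vehicle wells and 100% = reference inhibitor control wells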
Target sequence (P9WHJ3 whole entry, looked up): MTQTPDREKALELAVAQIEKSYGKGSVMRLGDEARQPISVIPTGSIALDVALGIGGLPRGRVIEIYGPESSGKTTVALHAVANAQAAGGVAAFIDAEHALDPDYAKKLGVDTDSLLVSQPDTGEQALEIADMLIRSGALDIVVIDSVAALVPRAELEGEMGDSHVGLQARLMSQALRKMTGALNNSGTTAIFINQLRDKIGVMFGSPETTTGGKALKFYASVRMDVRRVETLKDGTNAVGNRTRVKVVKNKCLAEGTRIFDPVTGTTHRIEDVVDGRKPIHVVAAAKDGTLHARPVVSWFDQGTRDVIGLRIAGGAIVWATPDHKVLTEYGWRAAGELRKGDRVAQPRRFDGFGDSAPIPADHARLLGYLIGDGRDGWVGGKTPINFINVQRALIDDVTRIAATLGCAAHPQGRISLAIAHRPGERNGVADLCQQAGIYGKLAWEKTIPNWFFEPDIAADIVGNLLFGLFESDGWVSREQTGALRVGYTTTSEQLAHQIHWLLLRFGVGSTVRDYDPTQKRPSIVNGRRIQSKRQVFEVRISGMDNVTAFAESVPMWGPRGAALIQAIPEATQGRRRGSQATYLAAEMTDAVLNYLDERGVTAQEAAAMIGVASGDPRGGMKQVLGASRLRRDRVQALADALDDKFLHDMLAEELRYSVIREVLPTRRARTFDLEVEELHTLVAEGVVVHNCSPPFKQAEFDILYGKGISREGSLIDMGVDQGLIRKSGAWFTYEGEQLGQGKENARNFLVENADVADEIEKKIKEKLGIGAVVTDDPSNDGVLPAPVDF
Mtb UGM inh – Mtb UDP-galactopyranose mutase inhibition | P9WIQ1 | inhibition, % at 10 µM | purified UGM, fluorescence polarization probe displacement | 0.06% of 320,000 active; in the data active = inhibition above about 10%, passing the limit was not always enough
Mtb betalactam – beta-lactam sensitization of Mtb H37Rv; AID 434955; inhibition, % at 25 µM; M. tuberculosis H37Rv growth with meropenem, percent inhibition; 0.27% of 330,000 active; call rule not given here;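 also: growth measured after seven days incubation then overnight dye step; 0% = bacteria only wells and 100% = bacteria with antibiotic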
Mtb FBA inh – inhibits M. tuberculosis FBA enzyme. AID 588726. 2.3% of 360,000 active. P9WQA3. inhibition, % at 1 µM. purified M. tuberculosis FBA, fluorescence read-out;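 also: 0% = vehicle and 100% = reference inhibitor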
GDH-TPI counter-1 – counter-screen for M. tuberculosis FBA inhibitors: GDH-TPI coupled enzymes | GDH-TPI coupled enzyme counterscreen, NADH absorbance | inhibition, % at 4.8 µM | 1.2% of 360,000 active | AID 588335; in the data active = inhibition above about 30%;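 also: 0% = DMSO wells and 100% = wells lacking the enzyme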
Rv3671c inh – Rv3671c (M. tuberculosis) protease inhibition | inhibition, % at 5.96 µM | 0.048% of 320,000 active; in the data active = inhibition above about 38%;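 also: extracellular domain of Rv3671c used as enzyme; 0% = enzyme with DMSO and 100% = no enzyme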
Mtb FBA inh conf – Mtb FBA inhibition, confirmed. shares compounds with Mtb FBA inh. inhibition, % at 1 µM. 78% of 5,600 active. purified M. tuberculosis FBA, fluorescence read-out. AID 651616;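 also: 0% = vehicle wells and 100% = reference inhibitor wells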
GDH-TPI counter-2 – counter-screen for M. tuberculosis FBA inhibitors: GDH-TPI coupled enzyme inhibition | 81% of 5,600 active | GDH-TPI coupled enzyme counterscreen, fluorescence | inhibition, % at 1 µM | shares compounds with Mtb FBA inh; in the data active = inhibition above about 10%
GDH-TPI DR – GDH-TPI dose response counter-screen for Mtb FBA; shares compounds with Mtb FBA inh; GDH-TPI coupled enzyme assay, fluorescence, artifact counterscreen; IC50, µM; 79% of 170 active; call rule not given here
Starred values were filed as active, the others as inactive; ? = inconclusive; / = no result given; + = active, no number. Most compounds without a hit are left out; they make up all but 4% or so of the library. Rule as the data show it, unless noted: active = inhibition above about 27%; inactive = the rest.

SMILES	RecA intein inh	Mtb UGM inh	Mtb betalactam	Mtb FBA inh	GDH-TPI counter-1	Rv3671c inh	Mtb FBA inh conf	GDH-TPI counter-2	others
CN1CCN(C(c2ccc(F)cc2)c2ccc3cccnc3c2O)CC1 (configuration not stated)	/	/	/	-5.1	-1.3	/	/	/
CN(C)S(=O)(=O)c1cccc(NC(=O)c2cc(-c3cccs3)nc3ccccc23)c1	2.2	1.5	?	27.8*	11.2	-118.8	126.3*	102.7*
CC[C@]12c3[nH]c4ccc(OC)cc4c3CCN1C(=O)C(CC(=O)NCCc1ccccn1)C[C@@H]2C(=O)N1CCN(C(=O)c2ccco2)CC1 (some centres not stated)	/	/	/	3.8	5.5	/	/	/
COc1ccc(-c2c(C(F)(F)F)[nH]n3c(=O)cc(-c4ccccc4)nc23)cc1	-11.1	-1.2	-3.2	39.3*	0.5	12.1	88.1*	83.6*
Cc1ccn2c(=O)c(C(=O)O)cnc2c1	-1.9	2.5	-8.8	92.4*	33.8*	1.2	92.5*	83.1*
COCCNc1nnc(SC(C)C(=O)Nc2ccc(-c3nc4ccc(C)cc4s3)cc2)s1 (configuration not stated)	1.0	0.6	12.9	39.9*	29.5	-28.4	+	+
O=C(Oc1ccc2c3c(c(=O)oc2c1)CCCC3)c1cccs1	8.1	0.1	86.3	81.6*	6.6	-7.3	+	+
CCOC(=O)c1cc(-c2csc(Nc3c(C)cc(C)cc3C)n2)on1	-0.6	0.7	99.8	2.4	10.2	-1.0	/	/
COc1ccccc1/C=C/C(=O)Nc1cccc(C(C)=O)c1	0.3	2.3	-4.2	4.0	19.5	-10.8	/	/
COc1cccc(C(=O)N2CCN(Cc3ccc(OC)cc3OC)CC2)c1	/	-1.4	-1.4	0.4	-21.4	-2.6	/	/
CCOC(=O)C1=C(COC(=O)c2ccc([N+](=O)[O-])o2)NC(=O)NC1C (configuration not stated)	/	-0.3	-4.1	-2.0	4.6	-5.5	/	/
COC(=O)c1ccc(NC(=S)NC2CC3CCC2C3)cc1 (configuration not stated)	3.3	-1.9	77.2	37.1*	-4.5	-5.9	85.8*	64.5*
C=CCOc1c(Cl)cc(CNCCCN2CCOCC2)cc1OC	/	-0.5	-4.7	-2.2	-9.4	-1.1	/	/
CCOC(=O)Nc1ccc2c(COC(=O)CN(C)S(=O)(=O)c3ccc(C)cc3)cc(=O)oc2c1	0.9	1.0	1.2	79.2*	12.9	-15.9	41.2*	23.0*
COc1ccc(CCNC(=O)c2ccc3c(c2)N(Cc2ccc(C)cc2)CCS3)cc1OC	0.4	1.2	1.1	54.2*	8.6	0.9	64.2*	51.2*
CCc1c(C)nc2c(-c3ccccc3)c[nH]n2c1=O	0.0	0.0	88.7	32.6*	5.7	0.4	14.7	8.7	GDH-TPI DR=8.1*
CC1(C)CC(N=c2cc(-c3ccccc3)oc3ccc(Cl)cc23)CC(C)(C)N1	0.2	/	/	0.9	14.8	/	/	/
CCc1nnc(SCC(=O)NC2CC2)n1CC	0.9	0.5	4.2	2.0	6.2	5.7	/	/
CCC(C)[C@@H](CN)NCC1(c2ccccc2)CC1 (some centres not stated)	/	-0.9	-4.4	-1.8	-1.2	-7.0	/	/
Cc1cc(OC(C)C(=O)NCCN2CCOCC2)c2c(C)c(C)c(=O)oc2c1 (configuration not stated)	-1.4	0.0	4.4	51.1*	7.7	-7.9	116.1*	93.5*
Cc1cc2nn(-c3ccc(F)cc3)nc2cc1N	-33.2	0.9	3.9	53.8*	45.7*	-1.9	179.3*	136.2*
COCCn1nc2cc(C(=O)NCC34CC5CC(CC(C5)C3)C4)ccc2c1OC	-1.6	3.7	-15.6	43.4*	9.4	1.0	+	+
COc1ccc2cc(C(=O)NCCCN3CCCC3=O)[nH]c2c1	-0.6	0.9	-0.8	11.8	11.6	-1.5	/	/
Cc1cn([C@H]2C[C@H](O)[C@@H](/C=C/C(=O)N3CCN(Cc4ccc(F)cc4)CC3)O2)c(=O)[nH]c1=O	/	/	/	3.0	/	/	/	/
Cc1oc2cc(O)ccc2c(=O)c1Oc1ccccc1Br	0.6	0.0	4.8	95.6*	17.8	6.0	5.9	-0.8
SMILES	RecA intein inh	Mtb UGM inh	Mtb betalactam	Mtb FBA inh	GDH-TPI counter-1	Rv3671c inh	Mtb FBA inh conf	GDH-TPI counter-2	others
CC(C)c1nc2oc3c(NCCO)ncnc3c2c2c1COC(C)(C)C2	3.0	2.0	-2.2	87.6*	-12.3	10.2	129.1*	99.4*
CCCn1c(N)c(C(=O)CSc2nc(N)cc(=O)[nH]2)c(=O)n(C)c1=O	/	-0.2	-1.2	0.2	4.8	3.2	/	/
CCN(CC)CCN(Cc1cc2cc3c(cc2[nH]c1=O)OCO3)C(=S)NCCCN(C)C	-4.8	2.5	-14.5	35.2*	30.4	-2.9	30.1*	27.8*
C[C@]12c3[nH]c4cc(-c5ccco5)ccc4c3CCN1C(=O)[C@@H](CC(=O)NCc1cccc(C(F)(F)F)c1)C[C@@H]2C(=O)N1CCCCC1	/	/	/	15.6	7.3	/	/	/
Cn1cc(-c2cccc(Cl)c2)cc(C#N)c1=O	1.4	-2.9	2.9	43.6*	13.6	-1.8	61.6*	42.5*
Cc1ccc(-c2nc(C#N)c(NCc3cccc4c3OCO4)o2)cc1	1.8	-3.9	14.0	21.4	12.4	-6.2	/	/
COc1ccc(C(=O)Nc2ccccc2C(=O)NCc2cccnc2)cc1	2.6	-0.2	?	-0.7	-1.4	-3.4	/	/
CC(=O)C12CCCCC1CC1[C@@H]3CC(C)C4=CC(=O)CC[C@]4(C)C3CC[C@@]12C (some centres not stated)	4.2	/	/	34.3*	2.1	/	187.2*	175.4*
CC(C)Oc1ncnc2c1[nH]c1ccccc12	/	-3.2	2.7	33.5*	-6.9	2.1	165.1*	130.4*
C/C(=N\NC(=O)c1cc(C)nc2ccccc12)c1cccc(Cl)c1	-3.2	-2.8	-11.7	-2.3	4.5	-8.7	/	/
COCCOc1ccc(C(F)(F)F)cc1NC(=O)COC(=O)C12CC3CC(CC(O)(C3)C1)C2	-0.2	4.1	-11.0	3.2	2.1	-0.7	/	/
CCOC(=O)c1ccc(N2CCOCC2)c(NC(=O)c2c(-c3ccccc3)noc2C)c1	10.7	3.1	-3.1	0.5	1.5	-5.3	/	/
CCCC(=O)Nc1ccc2c(c1)nc1n2CCN(C2CCCCC2)C1	-5.5	-3.4	12.9	63.5*	4.9	-7.8	193.9*	177.7*
CC1(C)CC(=O)C=C(c2ccc3ccccc3c2)C1	/	-1.0	17.7	39.6*	15.6	1.9	-0.5	-4.5
CCNC(=S)N(CCCN(CC)CC)Cc1cc2cc3c(cc2[nH]c1=O)OCO3	-5.6	0.3	-7.5	24.3	21.5	-3.4	/	/
COc1ccc2c(c1OC)C(=O)OC2Nc1nc(-c2ccc(-c3ccccc3)cc2)cs1 (configuration not stated)	1.9	0.4	-0.5	33.9*	25.9	9.4	16.0	-0.5	GDH-TPI DR=9.52*

Screens (PubChem)
